Laboratory results from the supplement of paper PMC11219838.
A number with no mark means an inactive call.

Each compound was assayed on Caenorhabditis elegans dauer (daf-2(e1370)) (assay: proportion of mobile C. elegans dauer larvae relative to DMSO control (fraction of DMSO control); higher = more viable, less nematicidal, active = 0.63 or less; extreme values may be limits of the assay). Conditions: 60 µM; 5 days; temperature: 20 °C.
Description: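 DODA library (846 commercial 1,3,4- and 1,2,4-oxadiazole compounds plus commercial nematicide controls) screened at a single dose of 60 µM (0.6% DMSO) in 96-well plates, two biological replicates. Read-outs: C. elegans N2 L1 survival/reproduction score at day 6, 20 °C (0: 0-10 worms, 1: 11-20, 2: 21-50, 3: >50, 4: overgrown/starved). C. elegans daf-2 dauer, D. dipsaci and M. hapla J2 mobility at day 5, 20 °C, and P. penetrans mobility at day 5, 20 °C, each relative to DMSO controls. M. hapla egg hatching at day 12, 25 °C, relative to the mean of 8 DMSO wells on the same plate.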

SMILES | proportion of mobile C. elegans dauer larvae
COc1ccc(Cl)cc1-c1nc(-c2ccc3c(c2)OCO3)no1 | 1
CCc1ccc(OCc2nc(-c3ccccn3)no2)cc1 | 1
Cc1ccc(-c2noc(COc3ccc(Cl)c(C)c3)n2)cc1 | 1
Cc1ccccc1CSc1nnc(-c2ccccc2Cl)o1 | 1
COc1ccc(Cl)cc1NC(=O)CSc1nnc(-c2ccc(Br)cc2)o1 | 1
Cc1cccc(-c2noc(COc3cc(C)ccc3C)n2)c1 | 1
CCOc1nc(-c2ccccc2)ccc1-c1noc(-c2cccc(OC)c2)n1 | 1
Brc1ccc(-c2nc(-c3ccccc3)no2)cc1 | 1
CC(C)(C)c1ccc(-c2noc(COc3ccccc3)n2)cc1 | 1
Cc1ccc(-c2nc(-c3ccccc3)no2)cc1C | 1
O=C(CSc1nnc(-c2ccco2)o1)Nc1cccc2ccccc12 | 1
Cc1csc(NC(=O)CSc2nnc(-c3cccc(Cl)c3)o2)n1 | 1
Cc1ccc(-c2nnc(SCc3ccccc3C#N)o2)cc1 | 1
CC1Cc2ccccc2N1C(=O)CSc1nnc(-c2ccccc2)o1 (stereo not given) | 1
CC(=O)Nc1ccc(C(=O)CSc2nnc(-c3cccc(Br)c3)o2)cc1 | 1
Clc1ccccc1OCc1nc(-c2cccs2)no1 | 1
COc1cccc(-c2nc(-c3ccc(F)cc3)no2)c1 | 1
Fc1ccc(-c2noc(COc3ccccc3)n2)cc1 | 0.5 (active)
COc1ccc(-c2noc(-c3ccc(C)c(Cl)c3)n2)cc1 | 1
O=C(CSc1nnc(-c2ccco2)o1)NC1CCCCC1 | 1

SMILES | proportion of mobile C. elegans dauer larvae
Cc1cc(C)c(NC(=O)CSc2nnc(-c3ccc(Br)cc3)o2)c(C)c1 | 1
Fc1ccc(-c2nc(-c3cccc(C(F)(F)F)c3)no2)cc1 | 1
COc1nc(C)ccc1-c1noc(-c2ccc(C(C)(C)C)cc2)n1 | 1
COc1ccc(-c2noc(-c3cccc(Br)c3)n2)cc1 | 1
Cc1cc(C)c(OCc2nc(-c3ccncc3)no2)c(C)c1 | 1
COc1ccc(C(=O)CSc2nnc(-c3cccc(Br)c3)o2)cc1 | 1
Cc1ccc(-c2nnc(SCC(=O)Nc3cc(C)ccc3C)o2)cc1 | 1
Cc1ccc(OCc2nc(-c3ccc(F)cc3)no2)cc1C | 1
COc1ccc(-c2noc(-c3ccccc3Cl)n2)cc1 | 1
CCOc1nc(-c2ccccc2)ccc1-c1noc(CC)n1 | 1
CCOc1ccc(-c2nc(-c3ccccc3C)no2)cc1 | 1
CCC(=O)Nc1ccccc1-c1nc(-c2ccncc2)no1 | 1
COc1ccccc1OCc1nc(-c2cccc(Br)c2)no1 | 1
c1cncc(-c2noc(COc3cccc4ccccc34)n2)c1 | 1
CCOc1ccccc1-c1nnc(SCC(=O)Nc2nccs2)o1 | 1
COc1ccc(-c2nnc(SCC(=O)Nc3ccc(Cl)c(Br)c3)o2)cc1 | 1
COc1ccc(-c2nnc(SCC(=O)Nc3ccc(C(C)C)cc3)o2)cc1 | 1
COc1ccccc1NC(=O)CSc1nnc(-c2ccccc2)o1 | 1
COc1ccc(Cl)cc1-c1noc(COc2ccc(Cl)cc2)n1 | 1
COc1ccc(Cl)cc1-c1noc(-c2ccccc2)n1 | 1
